Source: PubChem BioAssay
Shown are actives, neighbours in structure and some others; about 19% of the full set was active somewhere.
HT1080 IDH1KD tx: HT-1080 IDH1 knockdown cell toxicity (counter line); hit rate 2% among 360,000; AID 686971; Potency, µM (series often up to 46.1 µM), for inactives: top-dose activity, negative = toxicity, actives largely listed as cytotoxic; HT-1080 IDH1 knockdown viability, ATP luminescence, 48 h;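 also: potency is read from the fitted curve at half-maximal effect; 0% = DMSO wells and -100% = cell-free medium wells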
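Using the IDH1-knockdown HT-1080 line run in the same batch and compound series as the NT line, viability after 48 h at 37 °C was determined by CellTiter-Glo luminescence and expressed as % activity.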
TDP1 cell noCPT: qHTS for Inhibitors of human tyrosyl-DNA phosphodiesterase 1 (TDP1): qHTS in cells in absence of CPT; AID 686978, 2013; DT40 Tdp1-/- hTDP1 cells, no CPT, ATP luminescence, 48 h; Potency, µM (series often up to 46.2 µM), for the others: top-dose activity change, negative = growth inhibition, actives largely listed as inhibitors; hit rate 15% among 420,000; also: potency is read from the fitted curve at half-maximal effect; nearly all actives have a fitted effect of over 55% in size
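Seeded 400 DT40-hTDP1 cells/well (vehicle DMSO, no 20 nM CPT); pinned compounds; ≥48 hr at 37 °C; CellTiter-Glo luminescence as viability measure.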
TDP1 cell CPT: growth inhibition of DT40 Tdp1-/-;hTDP1 cells with camptothecin (screen for TDP1 inhibitors). chicken DT40 Tdp1-/-;hTDP1 cells + 20 nM CPT, ATP luminescence, 48 h. Potency, µM (doses to about 46.2 µM), for the others: top-dose activity change, negative = growth inhibition, usual class: inhibitors. hit rate 12% among 420,000; also: potency is read from the fitted curve at half-maximal effect; nearly all actives have a fitted effect of over 55% in size
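Chicken DT40 Tdp1-/- cells complemented with human TDP1, 400 cells/well, exposed to compounds plus 20 nM camptothecin for at least 48 h at 37 C; viability read as ATP content by CellTiter-Glo luminescence.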
HT1080NT lethal: kills 2HG-producing HT-1080-NT fibrosarcoma cells; HT-1080-NT fibrosarcoma viability, CellTiter-Glo ATP luminescence, 48 h; Potency, µM (titrated, usually from 46.1 µM), without a hit: at the top dose activity, negative = less viability, usual class: cytotoxic; hit rate 1.6% among 360,000; AID 686970;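 also: NT is the 2HG producing partner of a matched IDH1 knockdown line; potency is read from the fitted curve at half-maximal effect; 0% = DMSO-treated cells and -100% = media-only wells without cells; nearly all actives have a fitted effect of over 55% in size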
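Read-out is CellTiter-Glo luminescence after 10 minutes at room temperature, following 48 hours' compound treatment of HT-1080-NT cells (750 cells/well, RPMI, 5% FBS, 37 degrees C).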
IL-1B inflam inh: blocks inflammasome-driven IL-1 beta release; THP-1 LPS/ATP IL-1B secretion, AlphaLISA, 16 h; active compounds read low; activity change, % at 57.5 µM; hit rate 4.7% among 360,000; AID 743279; in the data active = activity change below about -50%; inconclusive = mostly about -30% to -49%
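THP-1 cells pretreated 1 hr with compounds (up to 57.5 uM final), then stimulated with LPS (250 ng/mL final) plus ATP (1.25 mM final); secreted IL-1B measured by AlphaLISA after 16 hr, decreased signal indicating inhibition.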
* hit, by the source's call; ? = inconclusive; . = no result shown; ! = not active in a repeat; [ ] = another dose, or the depositor's remark. Unless noted, calls follow the shape of the dose curve; as a rule, active = well fitted curve in the direction sought with a large enough effect; inconclusive = small, poorly fitted or top-dose-only effect, or another doubt; inactive = no such curve, though single readings can be large; an effect the other way counts as inactive or inconclusive. Unless noted, % is scaled to controls: 0 for no effect and ±100 for the full control effect.

SMILES	HT1080 IDH1KD tx	TDP1 cell noCPT	TDP1 cell CPT	HT1080NT lethal	IL-1B inflam inh
CN(C)CC1CCCCC1OC(=O)/C=C/c1ccc(Cl)cc1Cl (stereo not drawn)	-14.7%	?	?	-28.9%	-79.3*
CC(C)C[C@@H](CO)N(Cc1ccccc1)S(=O)(=O)N(Cc1ccccc1)[C@@H](CO)CC(C)C	?	18.4µM*	16.4µM*!	?	-63.4*
CCOC(=O)CSc1c(-c2ccc(Cl)cc2)[nH]c2ccccc12	-17.3%	?	?	?	26.3
CC(=O)N1CCc2c(sc3c2c(=O)n(CCc2ccccc2)c(=O)n3CC(=O)Nc2ccc(C)c(F)c2)C1	.	?	23.1µM*	.	.
O=c1[nH][nH]c2c1[C@@H](c1ccc(F)cc1)O[C@H](CCc1ccccc1)C2	?	?	-22.7%	-16.7%	48.3
COc1ccccc1N1CCN(CCCCCCOc2ccc(F)cc2)CC1	4.3%	20.6µM*	23.1µM*	-15.5%	-22.8
COc1ccccc1OCCCCN1CCN(c2ccccc2OC)CC1	-11.0%	?	?	-15.2%	-5.5
CC1(C)CC(=O)C2=C(C1)N1C(=C(C#N)C2c2ccccc2Cl)N=C(N)c2ccccc21 (stereo not drawn)	-27.5%	?	?	-21.8%	-7.7
CCOC(=O)/C(=C\Nc1ccc(OC(F)(F)F)cc1)Sc1ncc(C(F)(F)F)cc1Cl	-8.4%[9.24 µM]	11.6µM*	16.4µM*	8.8%	-12.4
Cc1cc(NS(=O)(=O)c2ccc(NC(=O)COc3ccccc3Br)cc2)no1	.	-10.9%	-1.0%	.	.
COc1ccc(S(=O)(=O)N2CCc3ccccc32)cc1C(=O)NC1(C)CCS(=O)(=O)C1 (stereo not drawn)	-6.7%	-0.2%	-12.4%	-4.0%	1.7
CCOC(=O)CNC(=O)/C=C/c1ccc2c(c1)OCO2	-27.9%	-18.1%	0.7%	-3.4%	-3.6
CC(=O)Nc1ccc(NC(=S)NC(=O)/C=C/c2ccco2)cc1	-28.9%	?	?	-19.3%	31.5
COc1ccccc1/C=C/C=C(\C#N)C(=O)NC(C)c1ccccc1 (stereo not drawn)	?	20.6µM*	-27.0%	?	-94.2*
CN(C)c1ccc(C(CNS(=O)(=O)c2ccc3ccccc3c2)N2CCOCC2)cc1 (stereo not drawn)	2.5%	-1.3%	0.1%	0.1%	-10.0
Cc1ccc(C(=O)Cn2c(C(=O)/C=C/c3ccccc3)nc3ccccc32)cc1	?	16.4µM*	16.4µM*	?	?
CCC(CC)C(=O)NCc1ccccc1Cl	8.9%	-6.3%	-17.3%	8.6%	-10.3
O=C(Nc1ccc(Cl)cc1)Nc1ccc(N2CCOCC2)cc1	-8.8%	18.4µM*	?	-0.6%	110.8
CCC(=O)Nc1ccc2nc(SCC(=O)N3CCCC3)sc2c1	9.7%	-13.4%	-17.1%	11.8%	10.8
O=C(/C=C/c1cccc([N+](=O)[O-])c1)NCc1ccc2c(c1)OCO2	1.3%	-16.0%	-12.6%	-1.9%	-2.9
COc1cc(OC)cc(C(=O)Nc2nc(CC(=O)NCc3ccc(F)cc3)cs2)c1	?	8.2µM*	11.6µM*	?	1.5
COc1ccccc1NS(=O)(=O)c1cccc(C(=O)N(C)Cc2cccs2)c1	-6.4%	23.1µM*	23.1µM*	-2.0%	16.4
CCCCOC(=O)NC1CCc2cc(OC)c(OC)c(OC)c2-c2ccc(SC)c(=O)cc21 (stereo not drawn)	0.0092µM*	0.0146µM*	0.0164µM*	0.0082µM*	31.0
COc1ccc(C(=O)O/N=C(\N)Cc2ccc([N+](=O)[O-])cc2)c(OC)c1	18.4µM*	1.84µM*	1.3µM*	?	-10.6
CC1(Cc2ccc(C(F)(F)F)o2)C(=O)Nc2ccc(-c3cccc(C(F)(F)F)c3)cc21 (stereo not drawn)	?	11.6µM*	14.6µM*	?	-8.7
CCN(c1ccccc1)S(=O)(=O)c1ccc(C(=O)Nc2nnc(C3CC3)o2)cc1	?	18.4µM*	20.6µM*	?	80.3
CC(=O)Nc1ccc(S(=O)(=O)n2cnc3ccccc32)cc1	17.6%	-4.2%	-19.3%	18.6%	-5.1
